Hits are enriched below; roughly 3.4% of the tested compounds scored in any of these assays.
TEAD-YAP inh = TEAD-YAP interaction inhibition; inhibition, % at 9.12 µM; HEK-TIYL cells, TEAD-Gal4/YAP UAS-luciferase luminescence; 1.4% of 640,000 active; AID 1259422; in the data active = inhibition above about 32%
GPR151 activ = activates the human receptor GPR151. Q8TDV0. PathHunter beta-arrestin GPR151 cells, luminescence. activation, % at 11.2 µM. 1% of 650,000 active. AID 1508602; in the data active = activation above about 4.9%
Target sequence (Q8TDV0 whole entry, looked up): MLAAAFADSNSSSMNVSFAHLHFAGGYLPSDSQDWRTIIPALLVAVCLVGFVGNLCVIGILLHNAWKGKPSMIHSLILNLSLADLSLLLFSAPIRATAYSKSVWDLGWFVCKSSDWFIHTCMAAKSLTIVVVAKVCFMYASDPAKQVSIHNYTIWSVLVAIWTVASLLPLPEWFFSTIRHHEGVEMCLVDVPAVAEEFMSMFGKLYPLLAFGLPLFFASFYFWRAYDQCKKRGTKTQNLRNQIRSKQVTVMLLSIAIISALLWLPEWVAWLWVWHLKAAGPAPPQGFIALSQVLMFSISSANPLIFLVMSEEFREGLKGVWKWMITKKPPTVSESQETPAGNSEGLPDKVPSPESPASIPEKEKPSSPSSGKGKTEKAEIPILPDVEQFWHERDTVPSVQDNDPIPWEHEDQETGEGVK
FBW7 activator = human FBW7 E3 ligase activation, primary screen | AlphaScreen FBW7–phospho-cyclin E peptide binding, activator screen | normalized activity (activation), % at 26.1 µM | 0.13% of 650,000 active; in the data active = normalized activity above about 1.9%;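 note: purified mutant Fbw7 with reduced substrate affinity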
MITF inh = inhibitors of human MITF. O75030. AlphaScreen MITF homodimerization, bead proximity signal. inhibition, % at 2.6 µM. 0.91% of 650,000 active; in the data active = inhibition above about 50%
Each line names hits and unclear results; the compound was inactive in the other large screens.

COc1ccc(NC(=O)c2scc3c2CCCC3)cc1	TEAD-YAP inh 40
COc1ccc(-c2c(C)oc3cc(OCC(=O)OC(C)C)ccc3c2=O)cc1OC	none
COc1cccc(/C=N\NC(=O)c2c(C)nc3cc(C)ccn23)c1O	TEAD-YAP inh 77.6
CC(C)Oc1ccc(Br)cc1C(=O)N/N=C/c1ccc2c(c1)OCO2	TEAD-YAP inh 39.6
O=C(Nc1cccc(-c2nc3ccccc3s2)c1)c1ccccc1	none
Cc1cccc2cc3c(nc12)OC(C)C(=O)N(Cc1cccnc1)C3 (configuration not stated)	none
Cc1nc2sccn2c1-c1nnc(SCc2c(F)cccc2Cl)n1C	none
CCCCOc1ccc(NC(=O)C2CCCCC2C(=O)O)cc1 (configuration not stated)	none
COc1ccccc1CCNS(=O)(=O)c1cn(C)c(=O)n(C)c1=O	none
COc1cc(NS(=O)(=O)c2ccc([N+](=O)[O-])cc2)c(OC)cc1Cl	none
CC(=O)Oc1cccc2ccc(/C=C/c3cccc(F)c3)nc12	TEAD-YAP inh 40
CCC(=O)N(/C=C1\Sc2ccccc2C1=O)c1ccccc1OC	TEAD-YAP inh 83.2
Cn1c(Sc2ccc([N+](=O)[O-])c3cnccc23)nnc1C(F)(F)F	none
NC(=O)c1c(NC(=O)c2ccc(Br)o2)sc2c1CCCCC2	TEAD-YAP inh 85.2
COCCn1cnc2sc(C(=O)Nc3ccc(F)cc3F)c(C)c2c1=O	none
COc1cc2c(cc1OC)C(C)N(C(=O)c1ccccc1Cl)CC2 (configuration not stated)	none
COc1ccc(-c2nc(NCCc3ccc(O)cc3)c3[nH]cnc3n2)cc1	TEAD-YAP inh 59
NC(=O)c1ccc(-c2nc(NC3CC3)c3ncn(-c4ccsc4)c3n2)cc1	none
C=CCNc1nc2c(c(=O)n(C)c(=O)n2C)n1CCCCCC	TEAD-YAP inh 46.9
COc1cc(S(=O)(=O)N2CCc3ccccc32)c(OC)cc1Cl	TEAD-YAP inh 45
O=C(c1cnn2c1NC(c1cccs1)CC2C(F)(F)F)N1CCOCC1 (configuration not stated)	none
COc1cc(C2C=C(c3ccccc3)Nc3ncnn32)cc(OC)c1OC (configuration not stated)	TEAD-YAP inh 61
CSCCCN1CCc2nnc(CCc3ccccc3)n2CC1	none
CCOC(=O)c1c(C)[nH]c(C)c1C(=O)COC(=O)c1ccc2[nH]c(C)c(C)c2c1	TEAD-YAP inh 66.0
COc1cc(C(=O)Nc2ccc(F)cc2F)cc(OC)c1OC	none
Cc1ccc(Nc2nc(N3CCOCC3)c3ccccc3n2)cc1	none
COc1ccc(S(=O)(=O)N(C)c2ccc(C(=O)NC3CCCCC3)cc2)cc1OC	none
CC(OC(=O)CNC(=O)C1CCCCC1)C(N)=O (configuration not stated)	none
c1ccc2[nH]c(CNc3nc(N4CCOCC4)nc4c3ncn4-c3ccsc3)nc2c1	TEAD-YAP inh 88
COc1ccc(C2C(C(C)=O)=C(O)C(=O)N2CC(=O)O)cc1OC (configuration not stated)	none
COc1ccc(/C=N/NC(=O)c2cccnc2)cc1Cn1cnc([N+](=O)[O-])n1	TEAD-YAP inh 45.2
CCn1c(=NC(=O)c2ccccc2S(C)(=O)=O)sc2cc([N+](=O)[O-])ccc21	none
COCCNc1ccc2ncc(-c3cccc(C(C)=O)c3)n2n1	none
CCc1ccc(C2C(C(=O)OC)=CN(C(C)c3ccccc3)C=C2C(=O)OC)cc1 (configuration not stated)	none
CC(Sc1nnc(-c2ccc3c(c2)OCO3)o1)C(N)=O (configuration not stated)	TEAD-YAP inh 37
COc1cc2nc(Nc3cnccn3)nc(NCCO)c2cc1OC	none
O=C1CCCN1c1ccc(S(=O)(=O)Nc2ccc(Cl)c(Cl)c2)cc1	TEAD-YAP inh 45.6
Cc1nnc(C)n1/N=C/c1ccc(N2CCOCC2)c([N+](=O)[O-])c1	none
CCc1ccccc1NC(=O)CN(c1ccc(C)cc1)S(C)(=O)=O	none
Nc1ncc(Br)cc1S(=O)(=O)Nc1cccc(Cl)c1	none
OCc1ccccc1-c1cnn2c(N3CCOCC3)ccnc12	TEAD-YAP inh 94
NC(=O)c1ccc(-c2nc(N)c3ncn(-c4ccccc4)c3n2)cc1	TEAD-YAP inh 55
COc1cc(Br)cc(/C=N/NC(=O)c2ccccc2O)c1O	TEAD-YAP inh 71.9
Cc1ccc(C2=Nn3c(nnc3-c3ccccc3C)SC2)cc1	TEAD-YAP inh 60
COC(=O)CN(c1cc(OC)ccc1OC)S(=O)(=O)c1ccc(C)cc1	TEAD-YAP inh 44
CCCCc1ccc(C2=N/C(=C\c3ccc(C)cc3)C(=O)O2)cc1	none
COc1cccc(-c2nc3nc(C)c(CCC(=O)O)c(C)n3n2)c1	TEAD-YAP inh 48

Assay outcomes deposited in PubChem BioAssay by The Scripps Research Institute Molecular Screening Center.
